In PubChem BioAssay one finds fold change permeability data, which are given here for 36 molecules.

A number with no mark means an inactive call. Calls of active or inactive are those of the source. No stated cut-off is given here; in the data, active means fold change permeability below about 0.7 or above about 1.3; inactive means in between.

A short description of this test: compounds altering in vitro BBB leakiness – cell-based, FITC-avidin fluorescence, HTS, primary screen (AID 1963498). Further: test concentration not given here. As to conditions: brain endothelial barrier, actives lie on both sides.
With `CCCC[N+]1(C)C2CC(OC(=O)[C@H](CO)c3ccccc3)CC1C1OC12` (stereo partly specified), the fold change permeability was 0.8.

For the molecule `O=C1C=CC(=O)C=C1`, the fold change permeability is 1. The value for `COc1ccc(CCNCc2ccc(OC)c3ccccc23)cc1` was 1.7 (active); that for `CC[C@@H](CO)NC(=O)[C@@H]1C=C2c3cccc4c3c(cn4C)C[C@H]2N(C)C1` was 0.7 (active). As for `C[C@]12CCC3C(CC[C@H]4C[C@H](O)CC[C@]34C)C1CC[C@@H]2C(=O)CO` (stereo partly specified), the fold change permeability is 1.1.

Turning to `Cc1nccc2c1[nH]c1ccccc12`, the fold change permeability was 1.2. Consider `NC(CCP(=O)(O)O)C(=O)O` (stereo unspecified), for which the fold change permeability is 1. On to `O=C[C@H](Cl)[C@@H](O)[C@H](O)[C@H](O)CO`, for which the fold change permeability was 1.1. With `O=C(N[C@H]1CN2CCC1CC2)c1c[nH]c2ccsc2c1=O` the figure was 0.9; with `CCCN(CCC)[C@@H]1CCc2cccc(O)c2C1`, 1.2; with `NC(CP(=O)(O)O)C(=O)O` (stereo unspecified), 1. With `C[N+]1(C)[C@@H]2CC[C@H]1CC(OC(=O)C(CO)c1ccccc1)C2` (stereo partly specified) the figure was 1; with `CC(N)c1cccc(Cl)c1Cl` (stereo unspecified), 1.1. `CN1C[C@H](CNC(=O)OCc2ccccc2)C[C@@H]2c3cccc4c3c(cn4C)C[C@H]21`: the fold change permeability was 1.4 (active).

Regarding `CC(C)=CCOc1c2occc2cc2ccc(=O)oc12`, the fold change permeability was 1.5 (active). For `NCCc1c[nH]c2ccc(C(N)=O)cc12`, the fold change permeability is 1. With `CCCN1CCC[C@H](c2cccc(O)c2)C1` the figure was 1. The value for `CN(C(=O)Cc1ccc(Cl)c(Cl)c1)C(CN1CCCC1)c1cccc(OCC(=O)O)c1` (stereo unspecified) was 1.1; that for `Cn1cnc(CCN)c1` was 0.9.

For the molecule `CN1C2CCC1CC(OC(c1ccccc1)c1ccccc1N)C2` (stereo unspecified), the fold change permeability is 1.1.

Regarding `C[N+](C)(C)CC(=O)O`, the fold change permeability was 1.

For `O=[N+]([O-])c1ccc2nc(N3CCNCC3)ccc2c1`, the fold change permeability is 1.

In the case of `CCCN1CCC[C@@H]2Cc3[nH]ncc3C[C@H]21`, the fold change permeability is 0.9. With `CCN1C[C@]2(COC)[C@H](O)C[C@H](OC)[C@]34C1[C@H]([C@H](OC)[C@H]23)[C@]1(OC(C)=O)[C@H]2[C@@H](OC(=O)c3ccccc3)[C@](O)(C[C@H]24)[C@@H](OC)[C@@H]1O` the figure was 1; with `Nc1ccncc1`, 0.9. With `Cc1cc([C@@H]2CCCN2C)on1` the figure was 1.1; with `CC(N)Cc1c[nH]c2ccc(O)cc12` (stereo unspecified), 0.8; with `N=C(N)c1ccc(CS(=O)(=O)F)cc1`, 1.2. With `CC(=O)c1c(O)c(C)c(O)c(Cc2c(O)c3c(c(C(=O)/C=C/c4ccccc4)c2O)OC(C)(C)C=C3)c1O` the figure was 2 (active); with `NC(=NCCC[C@H](N)C(=O)O)N[N+](=O)[O-]`, 1. In the case of `O=C(O)[C@@H]1CCN1`, the fold change permeability was 1. For `Clc1cnc(Oc2ccc(Oc3ncc(Cl)cc3Cl)cc2)c(Cl)c1`, the fold change permeability was 1.4 (active).

On to `c1ccc2c(c1)[I+]c1ccccc1-2`, for which the fold change permeability is 1.7 (active).

Take `NC(=O)c1cc(N2CC2)c([N+](=O)[O-])cc1[N+](=O)[O-]`: the fold change permeability is 1. With `O=c1[nH]oc2c1CCNC2` the figure was 1.4 (active); with `Cc1c(F)cccc1[C@H]1COC(N)=N1`, 1.
